The list is not random: actives were taken first. Their share in the collection is about 7.6%.
CRE-bla Fsk: Cell signaling CRE-BLA (Fsk stim); CHO CRE-bla reporter (cAMP response element driving beta-lactamase), forskolin EC10, beta-lactamase ratio; Potency, µM (doses to about 38.2 µM), for the others: at the highest dose activity change, negative = inhibition, hits mostly activators; actives 2.5% (n = 71,000); AID 662, 2007; active = well fitted activation curve with a large enough effect in the signal ratio, with a control signal flat, not every such curve was filed as active; inconclusive = small, poorly fitted or top-dose-only effect, or effect the other way, or a change in a side signal; the % refers to the signal ratio; note: % of control where 0% means no effect
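Modulation of forskolin signalling: compounds in titration series added with EC10 NKH 477 to CHO cells carrying a CRE-driven beta-lactamase reporter, 3 h, 37C. CCF4 FRET ratio (460/530 nm, ex 405 nm) gives %activity and AC50.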
HEK293 cAMP ctrl: qHTS Assay for Agonists of the Thyroid Stimulating Hormone Receptor: Activators of Intracellular cAMP Concentrations in Parental HEK 293; parental HEK293 CNG cAMP sensor, membrane potential fluorescence; Potency, µM (doses to about 57.1 µM), for the others: top-dose activation, usual class: activators; actives 2.5% (n = 73,000); AID 938, 2007; note: % of control where 0% means no effect; nearly all actives have a fitted effect of over 55% in size
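Parental HEK 293 cells stably expressing a cAMP-gated CNG channel were loaded with membrane potential dye containing 100 uM RO 20-1724 for 60 min. Compound added for 30 min; depolarization read as fluorescence intensity at 590 nm.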
Tau filament bind: qHTS Assay for Tau Filament Binding; actives 2% (n = 71,000); recombinant tau filaments, thioflavin S fluorescence, 15 h; filaments grown with octadecylsulfate alongside compound; Microtubule-associated protein tau (Homo sapiens), P10636; Potency, µM (highest dose often 57.1 µM), for the others: at the top dose activity change, negative = inhibition;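 note: % is set by controls: 0 for no effect and ±100 for the full control effect; actives lower thioflavin S fluorescence by blocking filaments or displacing dye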
Target sequence (P10636 whole entry, looked up): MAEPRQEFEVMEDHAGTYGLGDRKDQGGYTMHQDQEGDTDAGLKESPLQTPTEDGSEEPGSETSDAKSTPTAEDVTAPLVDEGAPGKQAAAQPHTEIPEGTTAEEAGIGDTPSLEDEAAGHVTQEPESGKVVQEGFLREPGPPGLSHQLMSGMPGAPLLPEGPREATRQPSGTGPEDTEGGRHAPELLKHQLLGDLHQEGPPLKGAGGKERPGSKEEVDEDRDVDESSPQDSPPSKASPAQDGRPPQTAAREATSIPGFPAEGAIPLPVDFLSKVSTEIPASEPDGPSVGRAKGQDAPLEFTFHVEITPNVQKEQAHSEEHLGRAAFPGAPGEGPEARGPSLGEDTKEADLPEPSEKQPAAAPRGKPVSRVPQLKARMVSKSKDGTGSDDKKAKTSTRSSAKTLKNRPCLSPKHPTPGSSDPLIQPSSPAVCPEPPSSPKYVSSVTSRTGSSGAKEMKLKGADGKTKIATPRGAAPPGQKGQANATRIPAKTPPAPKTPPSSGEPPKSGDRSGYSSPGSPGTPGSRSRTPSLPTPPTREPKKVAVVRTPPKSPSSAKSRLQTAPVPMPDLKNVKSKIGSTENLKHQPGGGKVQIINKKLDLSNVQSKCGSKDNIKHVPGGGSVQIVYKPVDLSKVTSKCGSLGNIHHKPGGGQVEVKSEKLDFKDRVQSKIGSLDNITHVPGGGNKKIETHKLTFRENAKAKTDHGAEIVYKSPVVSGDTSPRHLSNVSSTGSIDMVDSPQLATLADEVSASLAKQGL
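Tau 2 uM in ThS buffer dispensed; compound added; 60 uM ODS added (finals 1 uM tau, 30 uM ODS); 15 h 37 C; fluor ex450/em510.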
ERK AVP inh: qHTS Assay for Inhibitors of the ERK Signaling Pathway using a Homogeneous Screening Assay; HEK293-V1b, vasopressin-stimulated pERK AlphaScreen; actives 0.99% (n = 72,000); AID 995, 2007; Potency, µM (doses to about 57.5 µM), for inactives: at the top dose activity, negative = inhibition, hits mostly inhibitors; note: % is set by controls: 0 for no effect and ±100 for the full control effect; nearly all actives have a fitted effect of over 55% in size
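qHTS, compounds titrated on V1b-expressing HEK293 cells. Preincubation 30 min at 37C, vasopressin 25 nM for 5 min, lysis 10 min, bead incubation 5 hr at room temperature.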
TSHR agonist: qHTS Assay for Agonists of the Thyroid Stimulating Hormone Receptor; AID 926, 2007; HEK293-CNG-TSHR cells (CNG channel as cAMP sensor), membrane potential dye, cAMP; Potency, µM (doses to about 57.1 µM), inactives show at the highest dose activation, most hits filed as activators; actives 0.48% (n = 73,000); Thyrotropin receptor (Homo sapiens), P16473; active = well fitted activation curve with a large enough effect in the main read-out, with a control signal flat, not every such curve was filed as active; inconclusive = small, poorly fitted or top-dose-only effect, or a change in a side signal; inactive = no such curve, though single readings can be large or run the other way; % of control where 0% means no effect;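 note: the control signal comes from parental cells without the receptor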
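cAMP rise detected as CNG-channel membrane depolarization by fluorescent dye (emission 590 nm), 30 min after compound, following 60 min dye loading containing 100 uM RO 20-1724 at room temperature. Cells: TSHR/CNG HEK 293, with parental CNG HEK 293 as control.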
An asterisk follows results filed as active; i = inactive; u = inconclusive; x = not tested or not shown; [ ] = another dose, or the depositor's remark. Unless noted, calls come from the whole dose curve; as a rule, active = well fitted curve in the direction sought with a large enough effect; inconclusive = small, poorly fitted or top-dose-only effect, or another doubt; inactive = no such curve, though single readings can be large; an effect the other way counts as inactive or inconclusive. Potency is the fitted concentration of half-maximal effect.

SMILES | CRE-bla Fsk | HEK293 cAMP ctrl | Tau filament bind | ERK AVP inh | TSHR agonist
COc1ncc2nc(-c3ccc(F)cc3)c(=O)n(Cc3cccs3)c2n1 | u | 20.4% | -1.1% | -7.3% | 10.5%
COc1ccc(-n2c(=O)cnc3cnc(N(C)C)nc32)cc1 | 10µM* | 14.6% | -2.2% | -29.9% | 11.9%
c1ccc(OCCSc2nnc3sc4ccccc4n23)cc1 | 28.6% | u | 13.6% | 8.0% | u
CCCN(CCC)c1nc(C)cc(C(C#N)c2nc3ccccc3o2)n1 (stereo not given) | 1.58µM* | 7.3% | 6.1% | 6.4% | 0.0%
COc1ccc2[nH]c(O)c(NC(C)=O)c2c1 | 0.398µM* | -7.6% | 12.1% | u | 19.6%
Cc1ccnc(NC(=O)C2CCN(S(=O)(=O)c3cccc4nsnc34)CC2)c1 | u | -3.3% | -85.8% | 3.8% | -6.3%
CCOc1ccccc1NC(=O)c1cc(Cl)ccc1NC(=O)c1ccco1 | 2.9% | 25.1µM* | 11.9% | -2.5% | u
NC(=S)NCCC[C@@H](N)C(=O)O | -1.5% | -8.7% | -1.0% | 34.6% | 2.6%
O=c1c(-c2cc(F)cc(F)c2)nc2cnc(N3CCOCC3)nc2n1CCc1ccccc1 | u | 11.8% | -5.9% | 15.9% | 11.4%
O=C(Cc1cccs1)N(Cc1ccco1)C1(C(=O)NC2CCCC2)CCCCC1 | u | 0.126µM* | 8.5% | 10.0% | u
C[C@@H](C(=O)NCc1ccccc1)[C@@H]1C[C@@]1(C)[C@@H](NC(=O)OCc1ccccc1)c1ccccc1 | -4.8% | 11.6% | 13.6% | -2.5% | 5.7%
CCC(C)(C)NC(=O)C(c1ccccc1F)N(Cc1ccco1)C(=O)c1csnn1 (stereo not given) | -18.1% | 19.3% | -2.8% | -16.3% | 20.4%
Nc1nc(CN2CCN(c3cccc(Cl)c3)CC2)nc(N2CCCc3ccccc32)n1 | u | 17.4% | 0.4% | 6.31µM* | x
Cc1cc(O)ccc1Nc1nc2ccccc2nc1Nc1ccc(O)cc1C | 3.3% | -14.5% | 7.94µM* | 10.3% | 16.7%
CCOc1ccc(C(=O)Nc2ccc(N3CCN(C)CC3)cc2)cc1Br | 4.0% | -13.6% | 10µM* | -5.2% | -28.0%
O=S(=O)(c1ccccc1)n1nc(-c2ccccc2)nc1NCc1ccco1 | -6.8% | u | -9.1% | -2.3% | u
COc1ccc(-c2noc(CSc3nc(-c4ccccc4)cc(=O)[nH]3)n2)cc1OC | u | 5.9% | i | u | 15.8µM*
Brc1ccc2[nH]c3nc(SCCN4CCOCC4)nnc3c2c1 | 2.51µM* | -6.6% | 12.6µM* | -11.3% | -1.9%[11.4 µM]
CN(C)c1ncc2nc(CCc3ccccc3)c(=O)n(Cc3ccc(F)cc3)c2n1 | u | u | 103.4% | 34.6% | u
O=c1c(-c2cccs2)nc2cncnc2n1Cc1ccccc1 | u | -4.4% | 119.7% | -23.7% | 1.9%
Nc1c(C(=O)NCc2ccc3c(c2)OCO3)c2nc3ccccc3nc2n1CCCN1CCOCC1 | 12.6µM* | u | 145.6% | -1.7% | u
CN1CCN(c2ncc3nc(-c4ccccc4)c(=O)n(C4CC4)c3n2)CC1 | u | u | 1.0% | 9.9% | u
COc1cccc([C@@H]2Oc3ccc(OC)cc3/C(=N/OC[C@@H](O)COCc3ccco3)[C@@H]2O)c1 | x | 1.2%[11.4 µM] | x | 9.3%[11.5 µM] | -2.2%[11.4 µM]
Cc1ccc(S(=O)(=O)/C=C\C#N)cc1 | u | -13.9% | 34.9% | 20µM* | 10.9%
COc1cccc(NC(=O)/C=C\c2ccc(Cl)cc2)c1 | u | 31.6µM* | 5.4% | 31.6µM* | u
Cc1nc(NCc2ccccc2)c2nc(-c3ccccc3)n(CCN3CCCCC3)c2n1 | 9.1% | u | 12.1% | -27.5% | u

Screening results as filed in PubChem.
